Assay results published in PubChem BioAssay (NCATS).
Results filed as inconclusive are left out. Entries that show only a call come without a potency. Activity calls are given as the source filed them. The call rests on the fitted dose curve; in most records, active means well fitted inhibition curve with a large enough effect; inconclusive means small, poorly fitted or top-dose-only effect; inactive means flat fitted curve, though single readings scatter.

These molecules were tested against Calcium and integrin-binding protein 1 (Homo sapiens) (UniProt Q99828) (assay: Primary qHTS for Identification of Calcium Integrin Binding Protein 1 (CIB1) Competitor (AID 1508620;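 further: GST tagged CIB1 binding a fluorescein labelled alphaIIb integrin peptide tracer; top concentration of the series differs between compounds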)). Conditions: CIB1-GST / FITC-alphaIIb peptide fluorescence polarization; series mostly up to 57.7 µM.
In short: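 CIB1-GST (1 uM final) and compound incubated 15 min at room temperature before adding FITC-alphaIIb peptide tracer (100 nM final). Competition for binding read by fluorescence polarization (ex 480, em 540) after another 15 min at room temperature.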

Calcium and integrin-binding protein 1 (Homo sapiens), sequence (Q99828 whole entry, looked up): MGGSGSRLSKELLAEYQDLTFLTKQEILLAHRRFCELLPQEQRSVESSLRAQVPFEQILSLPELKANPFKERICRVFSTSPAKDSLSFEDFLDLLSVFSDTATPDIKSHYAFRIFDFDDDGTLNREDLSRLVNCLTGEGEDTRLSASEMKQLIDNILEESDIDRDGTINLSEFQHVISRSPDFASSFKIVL

Structure (SMILES) | Potency
N#Cc1ccnc(N2C(=O)CC[C@H]2C(=O)N(c2cncc(F)c2)[C@H](C(=O)NC2CC(F)(F)C2)c2ccccc2Cl)c1 | inactive
COc1ccc2c(c1)OC[C@]1(O)c3cc4c(cc3O[C@H]21)OCO4 | inactive
CC(=O)OC(CSC1CCC(=O)OC(C)CCC(=O)C1)C(=O)O (centres undefined) | inactive
CC1CC(=O)C2=C(O1)OC1(C)CCC3C(C)(C)C=CC(=O)C3(C)C1C2 (centres undefined) | inactive
Nc1nonc1C(=Nc1ccc(F)c(Cl)c1)NO | inactive
O=C(/C=C/c1ccc(O)c(O)c1)OCc1ccccc1O[C@@H]1O[C@H](CO)[C@@H](O)[C@H](O)[C@H]1O | inactive
Nc1c(Br)cc(Br)cc1CNC1CCC(O)CC1 (centres undefined) | inactive
COc1cc(/C=C/C(=O)OC2CC3CCC2(C)C3(C)C)ccc1O (centres undefined) | inactive
CC(=C/C(=O)O)/C=C/[C@]1(O)[C@@]2(C)CO[C@]1(C)C[C@H](O[C@@H]1O[C@H](CO)[C@@H](O)[C@H](O)[C@H]1O)C2 | inactive
C=C/C=C/[C@@H]1OC[C@H](/C=C/C=C/C)[C@H]1O | inactive
Clc1ccc(CN[C@H]2CCN(c3ncc(Br)cn3)C2)c(Cl)c1 | inactive
OC[C@H]1O[C@@H](Oc2cc(O)cc(-c3cc4ccc(O)cc4o3)c2)[C@H](O)[C@@H](O)[C@@H]1O | inactive
C[C@]12CC[C@@H]3c4ccc(O[C@@H]5O[C@H](C(=O)O)[C@@H](O)[C@H](O)[C@H]5O)cc4CC[C@H]3[C@@H]1CCC2=O | inactive
COc1ccccc1-n1c(SCC(=O)Nc2nc3ccc(C)cc3s2)nc2c(c1=O)SCC2 | inactive
